Screening data deposited in PubChem BioAssay by National Center for Advancing Translational Sciences (NCATS).
KB-V1 cytotox: kills drug-selected multidrug resistant KB-V1 cells | KB-V1 MDR cells viability, CellTiter-Glo, 72 h | Potency, µM (doses to about 46.1 µM), usual class: cytotoxic | hit rate 3.4% among 400,000; also: nearly all actives have a fitted effect of over 60% in size
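qHTS viability screen in drug-selected KB-V1 MDR cells: 72 h compound treatment at 37 degrees C, ATP luminescence end point.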
HT1080 IDH1KD tx: kills HT-1080 cells with IDH1 knockdown; HT-1080 IDH1 knockdown viability, ATP luminescence, 48 h; Potency, µM (series often up to 46.1 µM), for inactives: at the top dose activity, negative = toxicity, most hits filed as cytotoxic; hit rate 2% among 360,000; AID 686971;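 also: 0% = DMSO wells and -100% = cell-free medium wells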
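Using the IDH1-knockdown HT-1080 line run in the same batch and compound series as the NT line, viability after 48 h at 37 °C was determined by CellTiter-Glo luminescence and expressed as % activity.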
TDP1 cell noCPT: qHTS for Inhibitors of human tyrosyl-DNA phosphodiesterase 1 (TDP1): qHTS in cells in absence of CPT | hit rate 15% among 420,000 | DT40 Tdp1-/- hTDP1 cells, no CPT, ATP luminescence, 48 h | Potency, µM (titrated, usually from 46.2 µM), for inactives: top-dose activity change, negative = growth inhibition, actives largely listed as inhibitors; also: nearly all actives have a fitted effect of over 55% in size
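Camptothecin absent (DMSO only). Human TDP1-complemented DT40 knockout cells, 400 cells/well, 37 °C for minimum 48 hr; ATP measured via CellTiter-Glo, 30 min dark incubation, luminescence.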
DT40 TDP1 CPT: DT40-hTDP1 cell growth loss with CPT | Potency, µM (doses to about 46.2 µM), without a hit: at the highest dose activity change, negative = growth inhibition, actives largely listed as inhibitors | chicken DT40 Tdp1-/-;hTDP1 cells + 20 nM CPT, ATP luminescence, 48 h | hit rate 12% among 420,000 | AID 686979; also: nearly all actives have a fitted effect of over 55% in size
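Chicken DT40 Tdp1-/- cells complemented with human TDP1, 400 cells/well, exposed to compounds plus 20 nM camptothecin for at least 48 h at 37 C; viability read as ATP content by CellTiter-Glo luminescence.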
HT1080-NT tox: kills 2HG-producing HT-1080-NT fibrosarcoma cells | HT-1080-NT fibrosarcoma viability, CellTiter-Glo ATP luminescence, 48 h | Potency, µM (highest dose often 46.1 µM), without a hit: at the highest dose activity, negative = less viability, hits mostly cytotoxic | hit rate 1.6% among 360,000 | AID 686970;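 also: NT is the 2HG producing partner of a matched IDH1 knockdown line; 0% = DMSO-treated cells and -100% = media-only wells without cells; nearly all actives have a fitted effect of over 55% in size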
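Viability by CellTiter-Glo luminescence after 48 h compound exposure at 37C of HT-1080-NT cells (750/well, RPMI, 5% FBS). % activity scaled between DMSO wells and medium-only wells, then curve-fitted and categorized by curve class.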
KB-3-1 tox: KB-3-1 parental cell cytotoxicity; KB-3-1 viability, CellTiter-Glo ATP luminescence, 72 h; Potency, µM (top dose mostly 46.1 µM), usual class: cytotoxic; hit rate 1.4% among 400,000; AID 1347075; also: nearly all actives have a fitted effect of over 60% in size
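Cytotoxicity in the drug-sensitive parental line KB-3-1 was scored as loss of CellTiter-Glo luminescence following 72 h incubation with compound. Values come from curve fitting of normalized concentration-response data.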
* hit, by the source's call; i = inactive; ? = inconclusive; . = not tested or not shown; ! = repeats disagree; [ ] = another dose, or the depositor's remark. Rows were chosen to be rich in hits. Some 19% of all compounds tested hit in one or more screens of this group. Calls follow the shape of the dose curve; as a rule, active = well fitted curve in the direction sought with a large enough effect; inconclusive = small, poorly fitted or top-dose-only effect, or another doubt; inactive = no such curve, though single readings can be large; an effect the other way counts as inactive or inconclusive. Unless noted, % is scaled to controls: 0 for no effect and ±100 for the full control effect; potency is read from the fitted curve at half-maximal effect.

SMILES | KB-V1 cytotox | HT1080 IDH1KD tx | TDP1 cell noCPT | DT40 TDP1 CPT | HT1080-NT tox | KB-3-1 tox
COc1ccc(C2CC(=O)c3cc(-c4nc(-c5cccc(Cl)c5)cs4)c(=O)[nH]c3C2)cc1 (configuration not stated) | i | . | 0.3% | 3.3% | . | i
O=C(CCSCc1ccc(Cl)cc1)NCc1ccco1 | i | 10.6% | -2.6% | -2.1% | 9.3% | i
Cc1ccc(Nc2nc(-c3sc(C)nc3C)cs2)cc1 | 1.84µM* | 1.84µM* | 0.581µM* | 0.92µM* | 1.46µM* | 2.31µM*
COc1ccc(CC(Cc2ccc(OC)c(OC)c2)NC=O)cc1OC | i | 7.5% | 2.4% | -13.3% | -1.5% | i
COc1ccccc1NC(=O)CSc1oc(-c2ccc(F)cc2)nc1S(=O)(=O)c1ccc(Br)cc1 | i | . | 13µM* | 20.6µM* | . | i
O=C(O)c1ccc(Cn2cc(C(F)(F)F)ccc2=O)cc1 | i | 3.3% | 9.9% | 5.3% | 10.6% | i
CC(=Nc1ccc(C)cc1C)c1sc2ccccc2c1O | i | -9.3% | 18.4µM* | ? | 0.1% | ?
COc1ccc(-c2oc3c(c2C(=O)OCCO)C(OCCCO)CCC3)cc1 (configuration not stated) | ? | 10.3% | ? | ? | 8.4% | i
O=C(CSc1ccncc1)NCC1Cc2cccc(-c3cncnc3)c2O1 (configuration not stated) | . | . | -26.9% | ? | . | .
Cc1noc(/C=C/c2cccs2)c1S(=O)(=O)N1CCC(C(=O)NCc2ccccc2Cl)CC1 | . | . | -28.4% | -1.4% | . | .
N#Cc1cnn2c(-c3ccc(Cl)cc3Cl)ccnc12 | 16.4µM* | 0.8% | ? | -14.1% | 24.1% | i
CCCC(=O)N1CC(=O)Nc2ccc(Cl)cc2C1c1ccccc1 (configuration not stated) | i | . | ? | ? | . | i
O=S(=O)(c1ccc(F)cc1)N(CCO)CC(O)Cn1c2ccccc2c2ccccc21 (configuration not stated) | 23.1µM* | 17.8µM* | 16.4µM* | ? | ? | i
CCn1nc([N+](=O)[O-])c(C(C#N)c2nc3cc(C(F)(F)F)ccc3s2)c(Cl)c1=O (configuration not stated) | ? | 0.316µM* | 23.1µM* | 14.6µM* | 0.631µM* | 14.6µM*
COc1cc(OC)cc(N2C(=O)CSCC2=O)c1 | i | 9.2% | -2.7% | 1.8% | 0.6% | i
O=C(NCCc1c[nH]c2ccccc12)OC1CC2CC1[C@H]1CCCCN1C2=O (some centres not stated) | i | -2.4% | ? | -22.7% | 1.1% | i
CC(C)(C)Cc1nnc(NC(=O)c2ccco2)s1 | i | -24.2% | -2.5% | -10.0% | -5.1% | i
O=C(c1ccncc1)N1CCN(S(=O)(=O)c2cccc(Cl)c2)CC1 | i | 6.1% | -14.8% | 1.5% | 7.3% | i
COc1cc(OC)c2ccc(=O)oc2c1C(CCN1CCCC1)c1ccc(N(C)C)cc1 (configuration not stated) | i | -4.8% | ? | 9.2µM* | -1.9% | i
CCCc1nc(-c2ccc(-c3ccc(F)cc3)cc2)no1 | 20.6µM* | 6.4% | -16.0% | 2.1% | 12.2% | i
Cc1ccccc1Cn1nc(C)c(NC(=O)c2noc3c2CC(C(C)(C)C)CC3)c1C (configuration not stated) | i | ? | ? | ? | 5.9%[9.24 µM] | i
CCOC(=O)c1ccc(NC(=O)NCc2ccccc2OC)cc1 | ? | -15.4% | -26.5% | 3.7% | -9.4% | i
O=C(SCC(O)C(O)CS)c1cccs1 (configuration not stated) | i | 5.0% | -2.6% | -1.1% | 1.8% | i
COCCNC(=S)Nc1ccc(N2CCOCC2)c(S(=O)(=O)Nc2ccc(Cl)cc2)c1 | i | 4.7% | 10.3µM* | ? | -2.4% | i
CC(=O)Nc1ccc(S(=O)(=O)Nc2nc3ccccc3nc2Nc2ccc(O)cc2)cc1 | i | 3.9% | -2.7% | 3.9% | -1.0% | i
SMILES | KB-V1 cytotox | HT1080 IDH1KD tx | TDP1 cell noCPT | DT40 TDP1 CPT | HT1080-NT tox | KB-3-1 tox
Cn1nc(-c2ccc3c(c2)OCCO3)c2ccccc2c1=O | ? | -0.6% | 20.6µM* | ? | -14.8% | i
CCOC(=O)c1cn(-c2ccccc2)nc1-c1cccnc1 | ? | -1.1% | -24.3% | -12.5% | 6.6% | ?
CC(=O)N1c2ccc(S(=O)(=O)NCCc3cccc(C)c3)cc2CC1C (configuration not stated) | i | . | 14.6µM* | 14.6µM* | . | i
CCOC(=O)c1cccc(NS(=O)(=O)c2cnc[nH]2)c1 | i | 14.1% | -1.1% | -3.0% | 11.5% | i
C[C@H](CO)N1C[C@H](C)[C@@H](CN(C)S(=O)(=O)c2ccccc2)OCc2cnnn2CCCC1=O | i | 4.1% | 1.2% | 3.4% | -3.0% | i
CCCCNS(=O)(=O)c1cc(-c2nn(C)c(=O)c3ccccc23)ccc1C | ? | ? | -0.9% | ? | -20.4% | 16.4µM*
Cc1cccnc1CNC(=O)C1CCC(=O)N(CCc2cccc(F)c2)C1 (configuration not stated) | i | 15.3% | 12.7% | 1.9% | 2.2% | i
Cc1ccccc1CCN(C(=O)Cn1nnc2ccccc21)C(C(=O)NC(C)(C)C)c1ccsc1 (configuration not stated) | ? | -3.0% | 25.9µM* | 18.4µM* | -0.2% | i
Cc1ccccc1NS(=O)(=O)c1ccc(C(=O)N2CCN(c3ccccn3)CC2)cc1 | ? | 0.6% | 14.6µM* | ? | -3.4% | i
CCn1cc2nc(SCc3cccc(C)c3)n(CCc3ccccc3)c(=O)c2n1 | i | . | ? | 23.1µM* | . | i
